Screening data: PubChem, several laboratories
Shown are actives, neighbours in structure and some others; about 3.8% of the full set was active somewhere.
pPAFAH FP inh – inhibitors of human plasma PAF acetylhydrolase (pPAFAH). Q13093. recombinant pPAFAH, FP-rhodamine probe fluorescence polarization. inhibition, % at 3.39 µM. 330,000 compounds, 1.5% hits. AID 463082;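 active = inhibition above the mean inhibition across the screen plus 3 SD, cut at about 25% in these data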;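 note: inhibitors block binding of the rhodamine activity-based probe so polarization drops; 0% = enzyme with DMSO and 100% = wells lacking pPAFAH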
Target sequence (Q13093 whole entry, looked up): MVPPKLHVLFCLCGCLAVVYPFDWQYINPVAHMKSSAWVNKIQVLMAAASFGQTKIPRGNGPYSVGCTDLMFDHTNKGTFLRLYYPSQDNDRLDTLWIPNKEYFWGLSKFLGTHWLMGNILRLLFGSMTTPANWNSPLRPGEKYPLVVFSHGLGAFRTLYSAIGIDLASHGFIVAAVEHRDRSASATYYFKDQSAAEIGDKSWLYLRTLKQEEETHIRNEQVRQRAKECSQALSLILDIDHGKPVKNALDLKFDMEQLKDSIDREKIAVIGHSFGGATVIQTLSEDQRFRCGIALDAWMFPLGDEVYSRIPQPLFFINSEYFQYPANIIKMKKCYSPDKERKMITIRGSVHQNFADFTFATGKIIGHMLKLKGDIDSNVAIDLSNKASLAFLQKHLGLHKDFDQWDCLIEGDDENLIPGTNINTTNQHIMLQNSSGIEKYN
M18AAP inhibitor – blocks P. falciparum M18 aspartyl aminopeptidase. recombinant PfM18AAP, H-Glu-NHMec fluorogenic cleavage. inhibition, % at 7.35 µM. 290,000 compounds, 1.2% hits;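 active = inhibition above the campaign mean inhibition over all tested compounds plus 3 SD, cut at about 28% in these data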;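 note: 0% = plate median of test compound wells and 100% = 2 mM ZnCl2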
PAFAH1B2 inh – blocks human PAF acetylhydrolase 1b catalytic subunit 2 | P68402 | recombinant PAFAH1B2, FP-rhodamine activity probe, fluorescence polarization | AID 492953 | inhibition, % at 3.39 µM | 340,000 compounds, 1.2% hits;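 active = inhibition above the mean of all tested compounds plus 3 SD, cut at about 24% in these data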;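 note: 0% = enzyme with DMSO and 100% = wells lacking PAFAH1B2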
Pemphigus Ab inh – human desmoglein-3 autoantibody binding inhibition. P32926. DSG3-coupled beads, scFv-anti-DSG3-GFP binding, flow cytometry; hits give low values. binding (percent of control), % at 10 µM. 310,000 compounds, 0.48% hits. AID 588358;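 active = binding more than 3 SD below its plate's average and above zero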;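 note: hits lower antibody fragment binding to DSG3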
PAFAH2 FP inh – PAFAH2 (human) inhibition; inhibition, % at 3.39 µM; recombinant PAFAH2, FP-rhodamine activity probe, fluorescence polarization; 340,000 compounds, 0.99% hits; Q99487; AID 492956;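 active = inhibition above the mean over all tested compounds plus 3 SD, cut at about 30% in these data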;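 note: inhibitors block probe labeling of enzyme so polarization drops; 0% = enzyme with DMSO and 100% = wells lacking PAFAH2 protein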
PAFAH1B3 FP inh – blocks human PAF acetylhydrolase 1B catalytic subunit 3; Q15102; recombinant PAFAH1B3, FP-rhodamine probe, fluorescence polarization; inhibition, % at 3.39 µM; 340,000 compounds, 0.28% hits; AID 492972;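 active = inhibition above the screen-wide average of all tested compounds plus 3 SD, cut at about 25% in these data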;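 note: 0% = enzyme with DMSO only and 100% = wells lacking PAFAH1B3 protein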
Active calls of the source: *; x = not tested or not shown.

SMILES	pPAFAH FP inh	M18AAP inhibitor	PAFAH1B2 inh	Pemphigus Ab inh	PAFAH2 FP inh	PAFAH1B3 FP inh
CCN(CC)C(=O)c1ccc(NC(=O)c2ccc(N3CCCC3=O)cc2)cc1	-1	x	2	94	-1	5
CCc1cc2c(s1)NC(=O)CN=C2c1cccs1	33*	0	-1	96	2	5
CCN1C[C@]2(OC(=O)c3ccccc3NC(C)=O)CCC(OC)C34C5C[C@H]6C(OC)[C@]5(O)[C@](O)(C[C@@H]6OC)C(C[C@@H]32)[C@H]14 (stereo partly specified)	1	-3	4	90	5	0
Cc1ccc(Sc2ccc(C=C3C(=O)N(C)C(=O)N(C)C3=O)o2)cc1	8	-3	57*	120	2	-6
O=C(COC(=O)Cc1ccccc1)NNC(=O)c1ccc([N+](=O)[O-])cc1	28*	x	1	x	3	0
C[C@]1(O)CCC2C3CC[C@H]4C[C@@H](OC(=O)[C@@H](N)CCCCN)CC[C@]4(C)C3CC[C@@]21C (stereo partly specified)	x	x	x	107	x	x
COC(=O)C1=C(c2ccc(OCc3ccccc3)cc2)C[C@@H]2CC[C@H]1N2C(=O)NCc1ccc(F)cc1	x	x	x	114	x	x
O=C(O)c1c[nH]c2ccc(S(=O)(=O)N(CCCl)CCCl)cc12	-7	-7	37*	102	15	5
Cc1ccccc1N1C(=O)NC(=O)/C(=C\c2cc(Br)c(N3CCOCC3)o2)C1=O	5	41*	2	261	-6	-9
O=C(COC(=O)Cc1ccccc1)Nc1ccc(Cl)cn1	16	0	0	103	6	8
Cn1cc(C(=O)OCC(=O)NC2CCCCC2)c2ccccc21	33*	x	5	110	72*	3
CCN1C(=O)CC(=O)N(CC)C1=S	x	x	x	101	x	x
Cc1cc(OCC(=O)NCc2ccncc2)c2c3c(c(=O)oc2c1)CCC3	3	0	2	95	4	-6
NC(=S)N/N=C/c1coc2ccccc2c1=O	0	29*	-1	101	5	1
O=C(Nc1ccc(F)cc1)N1Cc2ccccc2-n2nncc2C1	x	x	x	105	x	x
O=C(Cc1ccc(N(CCCl)CCCl)cc1)NC(Cc1ccc(Cl)cc1)C(=O)O (stereo unspecified)	5	-2	60*	99	5	6
O=C1NC(=O)N(Cc2ccccc2)C(=O)/C1=C\c1ccco1	20	4	7	87	11	8
NP(=O)(OCCCc1ccccc1)c1ccccc1 (stereo unspecified)	0	5	8	103	11	-4
O=[N+]([O-])c1ccc(N2CCOCC2)c2c1no[n+]2[O-]	x	x	x	103	x	x
ClCCN(CCCl)c1ccc(-n2cnc3c(Cl)ncnc32)cc1	x	x	6	113	5	10
CCOC(=O)c1c(/N=C/C2C(=O)NC(=S)NC2=O)sc(C)c1C	-2	25	x	x	x	x
COc1ccc(C(SCC(NC(=O)OCc2ccccc2)C(=O)O)c2ccc(OC)cc2)cc1 (stereo unspecified)	x	x	x	107	x	x
COC1=CC2[C@@H]3Cc4ccc(OC)c(O)c4[C@]2(CCN3C)CC1=O (stereo partly specified)	2	x	2	100	2	14
CC1=C(O)C(=O)C=C2C1=CC=C1C2(C)CCC2(C)C3CC(C)(C(=O)O)CCC3(C)CCC12C (stereo unspecified)	x	x	2	90	12	-2
NP(=O)(OCCCc1ccccc1)Oc1ccccc1Cl (stereo unspecified)	6	-4	92*	105	67*	45*
SMILES	pPAFAH FP inh	M18AAP inhibitor	PAFAH1B2 inh	Pemphigus Ab inh	PAFAH2 FP inh	PAFAH1B3 FP inh
COC(=O)C1=C(c2cccc(OCc3ccccc3)c2)C[C@@H]2CC[C@H]1N2C(=O)NCCCc1ccccc1	30*	x	4	103	-13	-8
O=C1NC(=O)N(c2ccccc2)C(=O)/C1=C\c1ccc([N+](=O)[O-])o1	19	17	x	x	x	x
COc1ccc(C2=NCC(=O)N(CC(=O)NCc3ccco3)c3sc4c(c32)CCCC4)cc1	-3	12	-2	76*	5	-4
C/C=C(\C)C(=O)OC1C(C)=C2C(C1OC(=O)CCCCC)C(C)(OC(C)=O)CC(OC(=O)CCC)C1(O)C2OC(=O)C1(C)O (stereo unspecified)	38*	x	x	x	x	x
NP(=O)(OCCCc1ccccc1)Oc1ccc(Cl)cc1 (stereo unspecified)	2	4	95*	103	12	-1
COC(=O)C1=C(c2c(C)noc2C)C[C@@H]2CC[C@H]1N2C(=O)NCc1ccc(C(F)(F)F)cc1	0	x	24*	103	1	9
COc1ccc(N2C(=O)NC(=O)/C(=C\c3ccccc3[N+](=O)[O-])C2=O)cc1	-4	11	4	100	5	1
Cn1ncnc2c(=O)n(C)c(=O)nc1-2	5	x	51*	x	59*	75*
CCN(CC)C(=O)c1ccc(N(Cc2ccccc2)S(C)(=O)=O)cc1	x	-1	8	120	11	-6
O=C(NC(=S)N1CC1)c1ccccc1	x	x	x	107	x	x
Cc1ccccc1N1C(=O)/C(=C/c2ccco2)C(=O)NC1=S	91*	-28	x	x	x	x
COc1ccc(-c2nc3ccc(C(=O)N4CCC5(CC4)OCCO5)cc3nc2-c2ccc(OC)cc2)cc1	5	-5	0	99	-2	1
CC(C)CCOP(N)(=O)Oc1ccccc1Cl (stereo unspecified)	1	-8	85*	102	30	26*
CCC(=O)c1cn(Cc2ccccc2)c2ccccc12	2	-4	9	98	-6	14
CCCCN1C(=O)/C(=C\c2ccco2)C(=O)N(CCc2ccccc2)C1=O	29*	-21	-4	101	9	-18
S=P(Nn1cnnc1)(c1ccc(Br)cc1)c1ccc(Br)cc1	1	29*	3	106	9	6
O=C(c1ccccc1)C(Cc1ccccc1)N1CCOCC1 (stereo unspecified)	x	x	6	x	2	2
CN1/C(=C\C=C2C(=O)NC(=S)NC2=O)C(C)(C)c2ccccc21	x	6	68*	134	38*	-378
O=C1CN=C(c2ccccc2)c2ccccc2N1Cc1ccc(C(F)(F)F)cc1	3	-6	59*	101	4	1
CNC(=O)Oc1ccc(C(=O)N2c3ccccc3NC(=O)C2C)cc1 (stereo unspecified)	7	-2	48*	101	-2	11
OC(c1ccc(F)cc1)C(c1ccccc1)N1CCOCC1 (stereo unspecified)	0	1	5	23*	2	0
O=c1cc(C(F)(F)F)c2cc3c4c(c2o1)CCCN4CCC3	26*	-4	15	131	12	18
